Jurkat NFkB inh: inhibitors of the PMA/ionomycin-induced NF-kB reporter in Jurkat cells | PMA/ionomycin-induced NF-kB luciferase reporter, luminescence | inhibition, % at 4 µM | actives 0.53% (n = 330,000); in the data active = inhibition above about 50%
ANO1 block: blocks the mouse calcium-activated chloride channel TMEM16A; Q8BHY3; HEK293 TMEM16A/YFP iodide influx fluorescence, ionomycin; AID 588511; normalized B-score (activity score, 25-100; higher = stronger inhibition) at 10 µM; actives 1.2% (n = 310,000);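 active = ratio plate-corrected score three or more library SD toward inhibition, starting fluorescence score within five deviations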;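 note: score derived from kinetic fluorescence span divided by baseline fluorescence per well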
697 NFkB inh: lowers PMA/ionomycin-induced NF-kB signal in 697 B cells. actives 0.33% (n = 330,000). inhibition, % at 4 µM. 697 B-cell NF-kB luciferase reporter, 16 h; in the data active = inhibition above about 35%
TMEM16A act: activates or potentiates the mouse TMEM16A chloride channel. HEK293 TMEM16A/YFP-H148Q/I152L, iodide quench fluorescence; stronger effect = lower value. B-score at 10 µM. actives 0.3% (n = 340,000);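 active = fluorescence-ratio B-score plate-corrected deviation score at least 3 library SD below zero, with starting fluorescence score within 5 deviations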;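 note: channel opened by trigger with iodide after compound preincubation; score built on the fluorescence ratio of max minus min over baseline; more negative score means more quench and so TMEM16A activation or potentiation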
KLF5 inh: kruppel-like factor 5 inhibition. DLD-1 KLF5 promoter-luciferase reporter, luminescence. inhibition, % at 5 µM. actives 0.23% (n = 290,000). AID 1700;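 active = inhibition above a per-plate limit of that plate's mean compound inhibition plus 3 SD, cut at about 60% in these data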;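 note: 0% = DMSO wells and 100% = LY294002 at 200 µM; higher means less KLF5 promoter-driven luciferase light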
aSyn 5UTR inh: 5' untranslated region of α-synuclein, MLPCN primary screen; actives 0.82% (n = 300,000); inhibition, % (tested at 7.5 µM); alpha-synuclein 5'UTR reporter, inhibitor activity; in the data active = inhibition above about 60%;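 note: H4 neuroglioblastoma cells stably carrying SNCA 5'UTR luciferase fusion; 0% = DMSO wells and 100% = positive control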
KLF5 inh confirm: confirmation of KLF5 inhibitors; shares compounds with KLF5 inh; DLD-1 KLF5 promoter firefly luciferase reporter, luminescence; inhibition, % at 4 µM; actives 79% (n = 610);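 active = inhibition above a set limit taken from the earlier primary screen, cut at about 63% in these data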;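 note: 0% = DMSO wells and 100% = LY294002 at 200 µM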
IEC-6 tox trip: rat IEC-6 cytotoxicity, KLF5 inhibitor counter-screen. shares compounds with KLF5 inh. IEC-6 rat intestinal cells, viability luminescence. inhibition, % at 4 µM. actives 56% (n = 610). AID 1905; in the data active = inhibition above about 23%;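 note: cells exposed to compounds for 48 hours before viability read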
Jurkat NFkB conf: lowers PMA/ionomycin-induced NF-kB signal in Jurkat cells; shares compounds with Jurkat NFkB inh; Jurkat NF-kB luciferase, 16 h; inhibition, % at 4 µM; actives 27% (n = 2,700);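 active = inhibition reaching about 45% at 4 µM in either replicate, limit read from the data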;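 note: plate controls were PMA/ionomycin stimulated DMSO wells for no effect and unstimulated DMSO wells for full effect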
* marks the source's active call; other numbers are inactive results; i = inactive; x = no result shown. Only some compounds are listed: those with a hit (about 2.5% of all), similar ones and a draw of the others.

SMILES	Jurkat NFkB inh	ANO1 block	697 NFkB inh	TMEM16A act	KLF5 inh	aSyn 5UTR inh	KLF5 inh confirm	IEC-6 tox trip	Jurkat NFkB conf
Cc1ccc(S(=O)(=O)/N=C(\N)c2ccc(Cl)cc2)cc1	x	i	x	i	-12	-5	x	x	x
COc1cc(C(=O)N/N=C/c2cc([N+](=O)[O-])cs2)cc(OC)c1OC	67*	i	-17	i	79*	50	76*	59*	42
S=c1[nH]nc(-c2n[nH]c3c2CCC3)n1/N=C/C=C/c1ccco1	-17	i	-23	i	20	-6	x	x	x
N=c1c(C(=O)NCCN2CCOCC2)cc2c(=O)n3ccccc3nc2n1CCc1ccccc1	16	i	-11	i	-23	-83	x	x	x
CCOC(=O)c1nn(-c2ccccc2)cc1O	-7	i	6	i	-50	-60	x	x	x
COc1cc(Cn2c(-c3nonc3N)nc3ccccc32)ccc1C	62*	i	6	i	1	96*	x	x	46
COc1cc2c(cc1OC)C(C)N(C(=O)c1cc(C)on1)CC2 (stereo unspecified)	64*	i	21	i	74*	97*	89*	54*	51*
C/C(=N\NC(=O)c1c([N+](=O)[O-])c(C)nn1C)c1ccc(NC(=O)C2CCCC2)cc1	53*	i	9	i	65*	81*	76*	54*	50*
Cc1ccc(S(=O)(=O)N2c3cc(C)ccc3OCC2C(C)(C)C)cc1 (stereo unspecified)	32	i	-6	i	26	6	x	x	x
O=C(CCN1CCCCC1=O)NC1CCCc2c1cnn2-c1ccccc1F (stereo unspecified)	-1	i	9	i	-20	11	x	x	x
COc1ccccc1NC(=O)c1cnc(Nc2ccccc2OC)c2ccccc12	59*	i	-56	i	72*	101*	71*	47*	41
COc1ccc(S(=O)(=O)Nc2cccc(-c3ccc4nncn4n3)c2)cc1F	58*	i	-7	i	70*	15	81*	34*	50*
O=C(NCc1cc(C(F)(F)F)cc(C(F)(F)F)c1)C1CC(c2ccccc2C(F)(F)F)=NO1 (stereo unspecified)	-2	i	3	x	x	30	x	x	x
CCOc1cc(C#N)c(NC(=O)c2cccnc2)cc1OCC	62*	i	-32	i	73*	41	79*	50*	52*
COC(=O)c1ccc(C(=O)NC2CCCc3c2cnn3-c2ccc(C)c(C)c2)cc1 (stereo unspecified)	60*	i	-17	i	68*	104*	76*	55*	59*
COc1ccc(-c2oc3ncnc(NCCN4CCOCC4)c3c2-c2ccc(OC)cc2)cc1	-11	i	-52	i	-13	45	x	x	x
CN1/C(=C/C=C(/C#N)C(N)=O)C(C)(C)c2ccccc21	61*	i	-86	i	69*	-146	60	36*	10
O=C(O)c1ccc(-c2ccc(-c3ccccc3)cc2)s1	61*	i	-73	i	90*	64*	92*	4	46
N#Cc1cc2c(nc1SCc1nc3ccccc3[nH]1)CCC2	-169	i	-131	x	-84	-6	x	x	-56
Cc1ccc(S(=O)(=O)Cc2ccc(C(=O)N3CCN(c4cccc(C)c4C)CC3)o2)cc1	58*	i	-33	i	64*	88*	68*	57*	52*
CC(=O)NC(Cc1ccc(C)cc1)C(=O)NC1CCN(C(=O)NCc2ccccc2)CC1 (stereo unspecified)	4	x	12	i	-26	-2	x	x	x
Cc1cc(C)cc(-n2c(C)cc(/C=N/NC(=O)c3ccncc3)c2C)c1	0	i	7	i	-22	5	x	x	x
N#Cc1ccc(-c2cccs2)nc1SCc1cccnc1	66*	i	-37	i	62*	90*	75*	64*	37

Bioassay records (PubChem)
